# Results filed as inconclusive are left out. Unmarked numbers belong to inactive results. Activity calls are given as the source filed them. The call rests on the fitted dose curve; in most records, active means well fitted inhibition curve with a large enough effect; inconclusive means small, poorly fitted or top-dose-only effect; inactive means no such curve, though single readings can be large or run the other way.
# Assay: qHTS Assay for Lipid Storage Modulators: S3 Assay against Probe and Analogs
# Settings: Drosophila S3 cells, BODIPY lipid droplet fluorescence, 18-24 h, oleic acid added to induce droplets; series mostly up to 46.1 µM; activity, negative = lipid storage inhibition: at the top concentration
# How it was run: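 Lipid droplet accumulation by BODIPY 493/503 intensity over Cell Tracker Red cell signal, on an Acumen laser cytometer, in embryonic Drosophila S3 cells. Oleic acid added with compounds; 18-24 h, 25 °C. Triacsin C, 20 uM, defines 100% inhibition.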
Structure (SMILES),"activity, negative = lipid storage inhibition [%]",Potency
CCOC(=O)C1CCN(C(=O)CNC(=O)Nc2ccccc2Cl)CC1,-20,
CCOc1ccc(CCNC(=O)c2cc3sccc3n2Cc2ccc(Cl)c(F)c2)cc1OCC,,5.9 nM (active)
O=C(c1cc2sccc2n1Cc1ccccc1)N(CCc1ccc(O)c(O)c1)Cc1ccccc1,167,
CC(NCc1ccc2c(c1)nc(NC(=O)c1ccc(-c3cn[nH]c3)s1)n2CC(C)(C)O)C(C)(C)C (stereo not drawn),-30,
CCOc1cc2c(cc1OCC)CN(C(=O)c1cc3sccc3n1Cc1ccccc1)CC2,,1320 nM (active)
CCOC(=O)C1CCN(C(=O)C(C)(C)NC(=O)Nc2ccc(OC)c(Cl)c2)CC1,-93.3,
CCOC(=O)C1CCN(C(=O)C(C)(C)NC(=O)Nc2ccc(-c3ccccc3)cc2)CC1,-100,
CCOc1ccc(CCNC(=O)c2ccc(C3(C(F)(F)F)N=N3)cc2)cc1OCC,-76.7,
CC1=C(C(=O)NC2CCCc3c2cnn3-c2ccc(F)cc2F)OCCO1 (stereo not drawn),,59 nM (active)
O=C(NC1CCCc2c1cnn2-c1ccc(F)cc1F)C1CC1 (stereo not drawn),-100,
O=C(O)c1cccc(-c2noc(-c3ccccc3F)n2)c1,33.3,
CCOc1ccc(CCNC(=O)Cc2ccccc2)cc1OCC,46.7,
Cc1cc2c(cc1C1(c3ccc(C(=O)O)cc3)CC1)C(C)(C)CCC2(C)C,53.3,
CC(C)(C)OC(=O)NCCOCCOCCOc1ccc(-n2ncc3c2CCCC3NC(=O)c2ccccn2)cc1 (stereo not drawn),,9.3 nM (active)
CCOc1ccc(CCNC(=O)C2CCCCC2)cc1OCC,66.7,
CC(C)(NC(=O)Nc1ccccc1Cl)C(=O)N1CCC(C(=O)O)CC1,-50,
COc1ccc(-n2ncc3c2CCCC3NC(=O)c2ccccn2)cc1 (stereo not drawn),,1.3 nM (active)
O=C(N[C@H]1CCCc2c1cnn2-c1ccc(F)cc1F)c1ccccn1,13.3,
